Compounds with a hit are over-represented: about 2.7% of the library has one in this group of screens.
GLP1R ag = activates the human GLP-1 receptor; HEK293 GLP-1R CRE-luciferase, luminescence, 4-6 h; cells express a hypersensitive GLP-1R form; Potency, µM (top dose mostly 45.6 µM), for inactives: top-dose activation, usual class: activators; 0.007% of 380,000 active; AID 624172; also: % of control where 0% means no effect
Target sequence (P43220 whole entry, looked up): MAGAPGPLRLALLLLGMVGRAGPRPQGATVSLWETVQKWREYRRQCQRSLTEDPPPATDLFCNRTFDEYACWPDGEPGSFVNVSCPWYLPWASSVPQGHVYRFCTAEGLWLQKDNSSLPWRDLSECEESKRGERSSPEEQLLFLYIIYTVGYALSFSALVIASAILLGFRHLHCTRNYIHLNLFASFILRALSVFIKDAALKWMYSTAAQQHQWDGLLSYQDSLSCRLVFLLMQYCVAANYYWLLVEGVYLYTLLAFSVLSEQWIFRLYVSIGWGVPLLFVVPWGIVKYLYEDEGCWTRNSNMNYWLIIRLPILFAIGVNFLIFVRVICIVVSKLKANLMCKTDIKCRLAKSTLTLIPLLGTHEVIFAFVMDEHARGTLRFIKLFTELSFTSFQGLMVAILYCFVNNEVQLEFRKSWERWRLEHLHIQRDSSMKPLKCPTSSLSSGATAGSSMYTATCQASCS
BRCA1 expr act = increases BRCA1 expression; MCF7-BRCA1-FFLuc reporter, luminescence, 48 h; response scale: scaled: vehicle 0%, 10 µM genistein 100%; Potency, µM (series often up to 46.1 µM), for the others: at the top dose activation, most hits filed as activators; 1.1% of 380,000 active; AID 624202; also: nearly all actives have a fitted effect of over 80% in size
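Activators of BRCA1 expression were detected as increased firefly luciferase luminescence in engineered MCF7 cells after 48 h compound incubation. Signals were scaled to genistein 10 microM as full activation.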
GLP1R cytotox = cytotoxicity counter-screen for GLP-1 receptor inverse agonists; Potency, µM (highest dose often 38.3 µM), for inactives: at the top dose activity change, negative = inhibition, most hits filed as inhibitors; 0.13% of 410,000 active; HEK293 cAMP-luciferase reporter cells, luminescence, 24 h;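 also: loss of luciferase light is scored as toxicity; % is scaled to controls: 0 for no effect and ±100 for the full control effect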
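MLSMR compounds, 24 hr on cells at 37 deg C/5% CO2; luminescence after luciferase reagent (12 min RT). Inhibition counted as the undesired cytotoxic outcome.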
Integrin act MD = integrin-mediated muscular dystrophy alleviation activation. alpha7betagal myoblasts, beta-gal FDG fluorescence, 48 h. Potency, µM (series often up to 38.3 µM), without a hit: at the top dose activation, hits mostly activators. 0.064% of 350,000 active. AID 624291;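 also: 100% = response of the positive control SU9516; nearly all actives have a fitted effect of over 60% in size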
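alpha7betagal+/- myoblasts (passage 13, 250/well) treated 48 h at 37C with compounds at 1:260 dilution of DMSO stock. Lysed, then beta-galactosidase activity read as FDG fluorescence (ex 480/em 540) after 30 min, with pre-read for autofluorescence.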
GLP1R inv ag = acts as inverse agonist at human GLP-1 receptor. 1.6% of 410,000 active. P43220. HEK293 GLP-1R CRE-luciferase, luminescence, 24 h; GLP-1R form is constitutively active. Potency, µM (titrated, usually from 38.3 µM), without a hit: top-dose activity change, negative = inhibition, actives largely listed as inhibitors; also: % is scaled to controls: 0 for no effect and ±100 for the full control effect; nearly all actives have a fitted effect of over 55% in size
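GLP-1R inverse agonism mode: basal reporter luminescence in engineered HEK293 cells measured after one day of compound exposure at 37 deg C, with a 12 min room-temperature detection step.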
* hit, by the source's call; i = inactive; ? = inconclusive; nt = no result shown; [ ] = another dose, or the depositor's remark. Calls follow the shape of the dose curve; as a rule, active = well fitted curve in the direction sought with a large enough effect; inconclusive = small, poorly fitted or top-dose-only effect, or another doubt; inactive = no such curve, though single readings can be large; an effect the other way counts as inactive or inconclusive. Potency is read from the fitted curve at half-maximal effect.

SMILES	GLP1R ag	BRCA1 expr act	GLP1R cytotox	Integrin act MD	GLP1R inv ag
Cc1ccc(CSc2nnc(-c3ccc(NC(=O)CCc4ccccc4)cc3)n2C)cc1	nt	24%	nt	nt	nt
Cc1ccc(C)c(NC(=O)Cn2cc(S(=O)(=O)c3ccc(F)cc3)c(=O)c3cc(F)ccc32)c1	-1%	14%	1%	nt	4%
O=C(Nc1ccc(F)cc1)c1sccc1SCc1cccc(C(F)(F)F)c1	1%	-80%	3%	33%[7.66 µM]	0%
O=C(Nc1ccc2nc3n(c(=O)c2c1)CCCC3)c1ccccc1F	11%	?	0%	24%	53%
Cc1cc(-c2ccccc2)n2nc(N)nc2n1	6%	-1%	4%	13µM*	94%
O=C(NCC1CCCO1)c1ccc2c(c1)N(Cc1ccc(Cl)cc1)CCS2 (stereo not given)	8%	-53%	-17%	-1%	10µM*
CCOC(=O)c1c(NC(=S)N2CCOCC2)sc2c1CCN(C(=O)OCC)C2	10%	-83%	?	-67%	10µM*
Cc1ccccc1NC(=O)c1nnn(-c2ccc3c(c2)OCCO3)c1N	9%	?	-8%	3%	-11%
Cc1ccc(CNCc2ccccc2Cl)s1	-3%	0%	-9%	nt	?
COCCNCc1nc2sc(C)c(-c3ccccc3)c2c(=O)[nH]1	9%	-8%	?	0%	11µM*
O=C(Nc1ccccc1F)NC1CCCCCCC1	17%	3.5µM*	-7%	18%	?
N#Cc1nc(N2CCCC2)nc(N(c2ccccc2)c2ccccc2)n1	nt	2%	nt	nt	nt
S=C(NCCSCc1ccc(Cl)c(Cl)c1)Nc1ccccc1	-6%	-37%	?	6%	?
COc1ccc(-c2cc(NC=O)c3ncc(-c4ccc(OC)c(OC)c4)n3c2)c(OC)c1	2.5µM*	-68%	?	nt	-53%
O=c1c(N2CCc3ccccc3C2)csc2ccc(Cl)cc12	nt	nt	39%	nt	13%
O=C(Nc1cc(Cl)ccc1N1CCCCC1)c1cccs1	7%	-41%	1%	-3%	-29%
Cc1ccc(CN2CCSc3ccc(C(=O)NCCCN4CCN(C)CC4)cc32)cc1	30%	-9%	?	-55%	5.6µM*
CCOC(=O)c1ccc(OCCN2C[C@H](O)[C@@H](O)[C@H](O)[C@H]2CO)cc1	-4%	nt	nt	nt	nt
NC(=O)N1c2ccccc2C=Cc2ccccc21	9%	12%	3%	nt	7%
O=C(Nc1ccc(-c2nc3ccccc3[nH]2)cc1)c1ccco1	13%	?	?	-6%	-8%
Cc1ccc(NC(=O)c2sc(-n3nc(C)c(Cc4ccc5c(c4)OCO5)c3C)nc2C)cc1C	nt	nt	-19%	nt	-6%
Cc1nn2cc(-c3ccc(Cl)cc3)cnc2c1Cl	9%	3.2µM*	19%	22%	33%
CCOC(=O)c1c(C)oc2ncnc(N3CCN(c4ccccc4OC)CC3)c12	nt	nt	4%	nt	3%
CCOC(=O)C1=C(NC(=S)NC(=O)c2ccccc2)c2ccccc2CC1(C)CC (stereo not given)	-2%	-51%	11µM*	0%	5µM*
C=CCn1c2ccccc2c(=O)c2cc(C#Cc3ccccn3)ccc21	22%	8.9µM*	6%	-8%	13%
SMILES	GLP1R ag	BRCA1 expr act	GLP1R cytotox	Integrin act MD	GLP1R inv ag
Cc1cccc(CSc2cn(CC(=O)N3CCOCC3)c3ccccc23)c1	0%	3.5µM*	-16%	16%	?
C/C(=N\NC(=S)Nc1c(C)cccc1C)c1ccc(O)cc1	16%	-23%	?	-35%	10µM*
CCOC(=O)c1c(NC(=O)CSc2nnc(-c3c[nH]c4ccccc34)n2C)sc2c1CCCC2	-4%	-26%	-6%	-4%	3%
CC(C)(C)OC(=O)N1CCN(c2nc(-c3cccs3)nc3ccccc23)CC1	nt	2%	nt	nt	nt
COC(=O)CCCNC(=O)c1ccc2oc(CCCc3ccccc3)nc2c1	0%	48%	2%	-1%	6%
COC(=O)c1ccc(-c2ccc(F)cc2)nc1C	11%	?	-18%	-15%	28%
O=C(O)c1ccc(N=N/C(=N\Nc2ccc(C(=O)O)cc2)c2ccccc2)cc1	-2%	98%	-10%	2%	26%
Cc1cccc(N2CCN(C(=O)C3CCCCC3)CC2)c1C	-1%	-13%	6%	6%	10µM*
CCOC(=O)N1CCc2c(sc3c2c(=O)n(-c2ccccc2)c(=O)n3CC(=O)Nc2ccc(OC)cc2OC)C1	nt	nt	-2%	nt	11%
CCN(CC)S(=O)(=O)c1ccc(N2CCc3ccccc3C2)nc1	5%	64%	3%	0%	?
Cc1ccc(Cn2ccc(-c3cnc(-c4ccccc4)s3)n2)cc1	-15%	74%	17%	-16%	?
COc1ccc(NC(=O)C2=C(C)C(=O)OC23CCC(C)CC3)cc1Cl (stereo not given)	1%	-29%	-7%	4%	7.9µM*
COc1ccc(-c2[nH]c3ccccc3c2SCCN)cc1	-1%	-1%	?	-42%	2µM*
CCSc1nnc(NC(=O)c2cc3c(s2)CCCC3)s1	-2%	7.9µM*	-5%	10%[7.66 µM]	8%
O=C(NCCc1ccccc1F)c1ccc2c(c1)OCCO2	-3%	-43%	15%	38%	0.89µM*
Cc1cc(Nc2ccc(Cl)cc2)n(-c2ccccc2)n1	1%	-34%	-4%	-18%	2.8µM*
COc1cc2c(cc1OC)CN(c1ccc3ccccc3n1)CC2	13%	11µM*	103%	0%	-13%
Cc1ccc(Cn2nnnc2CN2CCC(c3nc4ccc(Cl)cc4[nH]3)CC2)cc1	-13%	-61%	15%	2%	11µM*
CCOc1ccc(NC(=S)NC(=O)C2CCCC2)cc1	12%	68%	0%	-15%	10µM*
CCCc1nc2ccc(C)cn2c1Cc1ccc(C)cc1	8%	7.1µM*	-2%	nt	-7%
Cc1ccc(C(=O)/C=C/Nc2ccccn2)cc1	-15%	?	10%	8%	5.6µM*
CC1Cc2ccccc2N1C(=O)COc1ccc2c(c1)OCO2 (stereo not given)	?	3.2µM*	-6%	0%	?
Cc1ccccc1Cn1c(=O)c2c(nc3n2CCCN3Cc2ccccc2)n(C)c1=O	6%	-39%	15%	7%	3.2µM*
O=C(NCCn1cc(SCc2ccccc2)c2ccccc21)c1c(F)cccc1F	12%	1%	3%	0%	10µM*
